According to PubChem BioAssay AID1041 (National Center for Advancing Translational Sciences (NCATS), 2008):
Activity calls are given as the source filed them.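 Rule for the calls: active = compound lifting p16 RNA above DMSO-treated cells by a clear fold change, a shift of a few PCR cycles; inactive = the rest, including any drop in level.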

Assay: p16 Derepression/Induction Secondary Assay for qHTS Assay for Epigenetic Modulators
Details: H358 cells, p16 mRNA RT-qPCR, 72 h; stronger effect = higher value
Source text: NIH Molecular Libraries Screening Centers Network [MLSCN] NIH Chemical Genomics Center [NCGC] MLSCN Grant: 1 X01 MH079860-01 Assay Provider: Elisabeth D. Martinez, University of Texas SW Medical Center NCGC Assay Overview: This secondary assay characterizes selected actives identified in the qHTS of the Locus Derepression (LDR) assay (PubChem AID 597). The LDR assay detects the derepression of a GFP reporter that is stably integrated in a region of the genome of murine c127i mammary cells that is presumably silenced. Compounds that cause derepression of the locus to express GFP are identified by enumerating GFP positive cells using a laser-scanning microplate cytometer. Selected LDR actives were assayed for the induction of p16 gene expression, a gene silenced by dense methylation of its promoter. Treatment of cells with DNA methyltransferase inhibitors like 5-azadeoxycytidine induce p16 gene expression. Compounds active in this assay may affect components involved in DNA methylation or gene transcription.
NCGC Assay Protocol Summary Exponentially growing H358 non-small cell lung cancer cells were treated daily with fresh media containing the indicated concentrations of compounds for 72 hr. Cellular RNA was extracted, quantified, DNAse treated and reverse transcribed. The resulting cDNA was amplified in TaqMan real time quantitative PCR assays (Applied Biosystems) containing validated primers specific for p16 (Hs00233365_m1). Reactions were performed on an ABI Prism 7900HT, with an initial 2 min preincubation at 50 C, followed by 10 min at 95 C and then 40 cycles of 95 C for 15 seconds and 60 C for 1 min. GAPDH and 18S ribosomal RNA were used as references. Gene expression was measured by fold-induction over control DMSO-treated samples (36-37 average cycle time). Increases corresponded to at least 2-3 cycle time differences over DMSO controls, which were in the measurable range. Decreases in expression were considered insignificant as measurement of the DMSO samples were at the low limit of detection. Reactions were run in triplicate and error bars represent standard deviations. For further details, see R.L. Johnson, W. Huang, A. Jadhav, C.P. Austin, J. Inglese, E.D. Martinez, A Quantitative High-Throughput Screen Identifies Potential Epigenetic Modulators of Gene Expression, Analytical Biochemistry (2007), doi: 10.1016/j.ab.2007.12.028

Row | SMILES | fold change
1 | O=Nc1ccc(O)c2ncccc12 | 2 (inactive)
2 | CC(C)C(=O)NC(c1ccco1)c1ccc2cccnc2c1O (configuration not stated) | 1 (inactive)
3 | CN1CCN(Cc2cc(Cl)c3cccnc3c2O)CC1 | 1 (inactive)
4 | COc1ccc(C(NC(=O)C(C)C)c2ccc3cccnc3c2O)cc1 (configuration not stated) | 1 (inactive)
5 | CC(C)C(=O)NC(c1ccco1)c1cc([N+](=O)[O-])c2cccnc2c1O (configuration not stated) | 2 (inactive)
6 | CC(C)C(=O)NC(c1ccc(N(C)C)cc1)c1ccc2cccnc2c1O (configuration not stated) | 0.4 (inactive)
7 | O=C(CSc1cccc2cccnc12)N1CCCC1 | 1 (inactive)
8 | Nc1ncn([C@H]2C[C@H](O)[C@@H](CO)O2)c(=O)n1 | 351 (active)
9 | CC(/C=C/C(=O)NO)=C\[C@@H](C)C(=O)c1ccc(N(C)C)cc1 | 1 (inactive)
10 | CCN1CSC(=S)N(CC)C1 | 1 (inactive)
11 | CN(C)C(=O)CSc1cccc2cccnc12 | 0.4 (inactive)
12 | O=C(CSc1cccc2cccnc12)NCc1ccccc1 | 1 (inactive)
